Data taken from PubChem BioAssay (NCATS).
Records with an inconclusive call do not appear. Where a call stands in place of a potency, no number is given. Unmarked numbers belong to inactive results. Active and inactive are the calls of the source. Calls come from the whole dose curve; as a rule, active = well fitted cell-killing curve with a large enough effect; inconclusive = small, poorly fitted or top-dose-only effect, or effect the other way; inactive = no such curve, though single readings can be large or run the other way.

What was measured:
[1] = Viability qHTS for spleen associated tyrosine kinase inhibitor (SYKi) naive MV4-11 cells (AID 1963823); note: nearly all actives have a fitted effect of over 40% in size
Method in brief: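 SYKi-naive MV4-11 AML cells, 500 per well, were exposed to library compounds for 72 hr at 37 C, 5% CO2. Viability was then read by CellTiter-Glo luminescence after 10 min at room temperature.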

[2] = Viability qHTS for spleen associated tyrosine kinase inhibitor (SYKi) drug resistant MV4-11 cells (AID 1963824); note: nearly all actives have a fitted effect of over 35% in size
Method in brief: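 CellTiter-Glo luminescence, read 10 min after reagent addition, reports viability after a 72 hr compound exposure. Cells are an MV4-11 line made resistant to SYK inhibition, seeded at 500 per well onto compound-containing plates.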
Potency is the fitted concentration of half-maximal effect.

Row | SMILES | Potency [1] | Potency [2] | viability (% of control) [1] | viability, % of control [2]
1 | C[C@]12CC[C@H](O)C[C@H]1CC[C@@H]1[C@@H]2[C@H](O)C(=O)[C@]2(C)[C@@H](c3ccc(=O)oc3)CC[C@]12O | 0.0103 µM (active) | 0.0092 µM (active) |  | 
2 | C=C(C)[C@@H]1CCC(C)=C[C@H]1c1c(O)cc(CCCCC)cc1O | 20.9 µM (active) | 16.6 µM (active) |  | 
3 | CC[C@H]1CN2CC[C@H]1C[C@@H]2[C@@H](O)c1ccnc2ccc(OC)cc12 | inactive | inactive |  | 
4 | CC(=O)OC[C@]12[C@H](OC(C)=O)C(=O)[C@@H]3[C@@H](O)[C@@]14O[C@@]3(C)COC(=O)c1cccnc1[C@@H](C)[C@H](C)C(=O)O[C@@H]([C@H](OC(C)=O)[C@@H]2OC(C)=O)[C@]4(C)O | 5.44 µM (active) | 5.44 µM (active) |  | 
5 | C/C=C(\C)C(=O)OC1CC2C(C)(C)OC(=O)CC(OC(C)=O)C2(C)C2CC(OC(=O)C(C)C)C3(C)C(c4ccoc4)CC4OC43C12C (stereo unspecified) | inactive | inactive |  | 
6 | COCC1OC(=O)c2coc3c2C1(C)C1=C(C3=O)C2CCC(=O)C2(C)CC1O (stereo unspecified) | inactive | inactive |  | 
7 | COC(=O)C1(C)CCC(=O)C2(C)c3c(O)cc(C(C)C)cc3C(O)C(OC(C)=O)C12 (stereo unspecified) | inactive | inactive |  | 
8 | C/C=C(\C)C(=O)OC1C(C)OC(OC2C(C)OC(OC3CCC4(C)C(=CCC5C4CCC4(C)C(C(C)OC6OC(COC7OC(CO)C(O)C(O)C7O)C(O)C(O)C6O)CCC54O)C3)CC2OC)C(O)C1OC (stereo unspecified) |  |  | 78.5% [at 9.25 µM] | 105% [at 9.25 µM]
